Bioassay records from PubChem.
Sampled rows, rich in hits. Any-hit rate of the full collection: about 5.9%.
RORgamma inh: qHTS for inhibitors of ROR gamma transcriptional activity; Nuclear receptor ROR-gamma (Mus musculus), P51450; Drosophila S2 Gal4-RORgamma UAS-luciferase reporter, 20 h; Potency, µM (highest dose often 53.6 µM), for inactives: top-dose activity change, negative = inhibition, usual class: inhibitors; 5.4% of 310,000 active; AID 2551, 2010; further: on the % scale 0 is the no-effect control and ±100 the full control effect; nearly all actives have a fitted effect of over 60% in size
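Stable Schneider cell line, Gal4 DNA-binding domain fused to ROR gamma, UAS-luciferase. Cmpd 1 hr RT → CuSO4 700 uM final → 20 hr RT → luciferase reagent 10 min → luminescence.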
Gal4-VP16 FLuc: VP16 counterscreen qHTS for inhibitors of ROR gamma transcriptional activity | Drosophila S2 Gal4-VP16 UAS-luciferase, luminescence, 20 h | Potency, µM (titrated, usually from 53.6 µM), inactives show at the highest dose activity, negative = inhibition, usual class: inhibitors | 3.5% of 310,000 active | AID 2546, 2010;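 further: Gal4-VP16 expression switched on by copper sulfate through the metallothionein promoter; on the % scale 0 is the no-effect control and ±100 the full control effect; nearly all actives have a fitted effect of over 50% in size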
GLP-1R inv ag: qHTS of GLP-1 Receptor Inverse Agonists (Inhibition Mode); 1.6% of 410,000 active; Potency, µM (top dose mostly 38.3 µM), for the others: at the top dose activity change, negative = inhibition, usual class: inhibitors; HEK293 GLP-1R CRE-luciferase, luminescence, 24 h; GLP-1R form is constitutively active; further: on the % scale 0 is the no-effect control and ±100 the full control effect; nearly all actives have a fitted effect of over 55% in size
Target sequence (P43220 whole entry, looked up): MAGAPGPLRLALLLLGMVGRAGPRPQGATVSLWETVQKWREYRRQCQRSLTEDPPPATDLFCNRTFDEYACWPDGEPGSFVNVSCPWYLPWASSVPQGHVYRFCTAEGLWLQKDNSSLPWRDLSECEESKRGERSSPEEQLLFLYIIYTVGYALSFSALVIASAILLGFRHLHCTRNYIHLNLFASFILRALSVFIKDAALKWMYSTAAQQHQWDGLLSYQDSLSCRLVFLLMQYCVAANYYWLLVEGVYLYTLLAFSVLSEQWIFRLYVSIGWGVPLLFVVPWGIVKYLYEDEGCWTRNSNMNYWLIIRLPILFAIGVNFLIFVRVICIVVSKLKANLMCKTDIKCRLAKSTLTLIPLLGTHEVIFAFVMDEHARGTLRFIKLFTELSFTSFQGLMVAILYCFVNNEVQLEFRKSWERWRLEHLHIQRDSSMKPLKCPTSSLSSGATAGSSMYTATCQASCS
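Constitutively active GLP-1R drives a cAMP-responsive luciferase in stably transfected HEK293 cells; test compounds are added after overnight (12 h) attachment and left 24 hr, and signal loss in luminescence marks inhibition.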
GLP-1R agonist: qHTS of GLP-1 Receptor Agonists; Glucagon-like peptide 1 receptor (Homo sapiens), P43220; HEK293 GLP-1R CRE-luciferase, luminescence, 4-6 h; cells express a hypersensitive GLP-1R form; Potency, µM (titrated, usually from 45.6 µM), for inactives: top-dose activation, most hits filed as activators; 0.007% of 380,000 active; AID 624172, 2012; further: % of control where 0% means no effect
HEK293 tox: qHTS of GLP-1 Receptor Inverse Agonists: Cytotox Screen; HEK293 cAMP-luciferase reporter cells, luminescence, 24 h; Potency, µM (series often up to 38.3 µM), for inactives: top-dose activity change, negative = inhibition, usual class: inhibitors; 0.13% of 410,000 active; AID 624418, 2012;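 further: loss of luciferase light is scored as toxicity; on the % scale 0 is the no-effect control and ±100 the full control effect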
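Step one: seed cells (200 cells/uL, DMEM with 10% Nu serum, 1% pen-strep). Step two: 12-hour incubation at 37 deg C. Step three: pin 23 nL compound, incubate 24 hr. Step four: add luciferase reagent, read luminescence 12 min later.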
The depositor's hits bear a star; ? = inconclusive; / = not tested or not shown; [ ] = dose if it differs, or a comment. The call rests on the fitted dose curve; in most records, active means well fitted curve in the direction sought with a large enough effect; inconclusive means small, poorly fitted or top-dose-only effect, or another doubt; inactive means no such curve, though single readings can be large; an effect the other way counts as inactive or inconclusive. Potency means the concentration at half of the fitted maximal effect.

SMILES	RORgamma inh	Gal4-VP16 FLuc	GLP-1R inv ag	GLP-1R agonist	HEK293 tox
CC(=O)Nc1ccc(NC(=O)COC(=O)/C(=C/c2ccccc2)n2nnnc2C)cc1	15.8µM*	?	4.8%	-12.5%	-38.0%
CCC(C(=O)OC)n1nnc2sc(-c3ccccc3)cc2c1=O (stereo unspecified)	/	/	-6.4%	/	8.9%
Cc1ccc2c(c1)c1c(n2CC(O)Cn2c(C)nc3ccccc32)CCCC1 (stereo unspecified)	1.58µM*	-23.8%	?	-2.4%	?
COc1cc(NC(=O)c2ccccc2Cl)c2ncccc2c1	41.7%	0.0%	?	21.6%	-7.6%
COc1cccc(N=c2oc3ccc(OC)cc3cc2-c2nc3ccccc3[nH]2)c1	14.1µM*	-25.9%	0.0%	-2.8%	49.1%
CCCCN(CC)CCCNC(=O)c1sc2nc(C)cc(C)c2c1-n1cccc1	/	/	?	/	-0.4%
COc1ccccc1-c1cc(C(F)(F)F)nc(S(=O)(=O)CCCC(=O)O)n1	?	?	0.0%	0.1%	?
Cc1ccc(C(=O)Nc2ncc3c(Cl)cccc3n2)cc1	3.16µM*	3.98µM*	7.08µM*	-32.7%	-23.9%
COc1ccc2[nH]c(S(=O)Cc3ncc(C)c(OC)c3C)nc2n1 (stereo unspecified)	3.5%	1.1%	/	-4.2%	/
CCOC(=O)N1CCN(C(=S)NC(=O)c2cncc(Br)c2)CC1	1.12µM*	2.51µM*	-46.6%	1.8%	-14.9%
CCOC(=O)c1cc(-c2ccncc2)nc2c1c(C)nn2C	-7.8%	-21.9%	43.7%	12.2%	1.3%
CN1CCN(c2ncc3nc(-c4cc(F)cc(F)c4)c(=O)n(CCc4ccccc4)c3n2)CC1	-3.4%	2.2%	/	/	/
COc1ccccc1NC(=O)CC(c1ccc(OC(C)C)cc1)c1ccccc1OC (stereo unspecified)	-6.9%	-8.7%	11.2µM*	-1.6%	5.2%
CCOc1ccc(NC(=O)CCc2nnc3n(C)c(=O)c4sccc4n23)cc1	/	/	10.2%	2.3%	2.8%
CC(=O)N1[C@H](Cc2ccccc2)C=C[C@]1(C)C(=O)O	-13.8%	-7.9%	/	/	/
CCOc1ccc(C(C(=O)NC2CCCC2)N(Cc2ccccc2)C(=O)c2nsc(Cl)c2Cl)cc1 (stereo unspecified)	-4.2%	-4.6%	10µM*	-4.1%	2.6%
O=C(CNc1cccc2ccccc12)N/N=C/c1ccc(C(=O)O)cc1	17.5%	1.1%	23.9%	-12.0%	37.2%
Cc1nn(-c2ccc(C(=O)O)cc2)c(N)c1-c1ccccc1	10µM*	?	-16.2%	-23.4%	14.3%
COc1ccc2nc(-c3ccc(N(C)C)cc3)sc2c1	0.631µM*	5.01µM*	/	/	/
Cc1ccc(CN2C(=O)C3(c4ccccc42)N(c2cccc(F)c2)C(=O)CS3(=O)=O)cc1 (stereo unspecified)	/	/	?	5.6%	-5.1%
COC(=O)CCC(=O)Oc1ccc(OC(=O)CCC(=O)OC)cc1	12.6µM*	?	/	/	/
CCOC(=O)C1CCCN(c2nc(C)nc3c2oc2ccccc23)C1 (stereo unspecified)	?	?	-3.3%	10.3%	-16.4%
CC(=O)n1cc(N(C(=O)CCl)c2ccc(C)cc2)c2ccccc21	11.2µM*	?	4.47µM*	-0.7%	?
CCCCCC=CCC=CCCCCCCCC(=O)OCC	0.1%	-1.4%	/	2.7%	/
CC(=O)OC1=CN(Cc2ccccc2)S(=O)(=O)c2ccccc21	/	/	-18.1%	/	3.0%
SMILES	RORgamma inh	Gal4-VP16 FLuc	GLP-1R inv ag	GLP-1R agonist	HEK293 tox
S=c1[nH]nc(CCc2ccccc2)n1-c1ccc(Cl)cc1	1.78µM*	?	?	20.0%	?
CC12CCC=CC1C(c1ccc3ccccc3c1C=Cc1ccccc1)N(Cc1ccccc1)C2=O (stereo unspecified)	-3.8%	-3.6%	/	/	/
Cc1cccc2sc(NNC(=O)c3ccc(S(=O)(=O)N4CCc5ccccc5C4)cc3)nc12	-32.4%	?	?	-0.5%	-11.8%
Cc1ccccc1NC(=O)CSc1cn(CC(=O)N(C(C)C)C(C)C)c2ccccc12	/	/	?	/	-14.6%
CCNc1nc(NC(C)C)nc(SCCOC(=O)c2ccccc2)n1	-2.7%	2.1%	10µM*	?	1.1%
O=C(CCC(=O)N(CC(=O)NC1CCCC1)c1ccccc1F)Nc1nccs1	12.6µM*	5.2%	2.3%	8.5%	6.8%
C=CC(COCc1ccccc1)N([C@@H](Cc1ccccc1)C(=O)OC)S(=O)(=O)c1ccccc1Br (stereo partly specified)	/	/	3.55µM*	-2.2%	19.7%
CCCn1c(C(CO)Nc2nc(-c3cccc(Br)c3)cs2)nc2ccccc21 (stereo unspecified)	12.6µM*	?	?	7.4%	?
NC(=O)C1(N2CCCCC2)CCN(C(=O)Nc2ccc(Cl)c(Cl)c2)CC1	/	/	-5.7%	/	1.3%
S=c1[nH]nc(-c2ccccn2)n1/N=C/c1ccc(Cl)cc1	12.6µM*	-19.1%	3.2%	-18.4%	-3.1%
COc1cccc(C(NC(C)=O)c2ccc3cccnc3c2O)c1 (stereo unspecified)	2.82µM*	5.01µM*	?	6.5%	-15.8%
Cc1ccc2cccc(NC(=O)C(C)(C)Oc3ccc(Br)cc3)c2n1	/	/	?	24.8%	13.1%
Cc1nn(Cc2ccc(C(=O)NC(C)(C)C)o2)c(C)c1Br	?	10µM*	?	18.3%	3.4%
CCOc1ccc(-n2nc3ccc(N)cc3n2)cc1	-37.5%	-27.1%	-18.8%	-5.2%	45.0%
Cc1cc(SCNC(=O)c2ccccc2)nc(C(C)C)n1	12.6µM*	?	-21.4%	-0.6%	-26.5%
COCCNC(=O)CCN1C(=O)c2cccnc2Oc2ccc(C)cc21	/	/	4.6%	/	-1.7%
c1ccc(-n2ncc3c(NCc4cccnc4)ncnc32)cc1	/	1.41µM*	14.1%	-3.6%	-4.0%
Fc1ccc(-[n+]2nc(Nc3ccccc3)sc2-c2c3ccccc3cc3ccccc23)cc1	10µM*	-18.1%	11.2µM*	1.9%	?
OCC1OC(n2cnc3c(Cl)nc(Cl)nc32)C(O)C1O (stereo unspecified)	12.6µM*	-4.4%	/	/	/
CC(CCN1CCN(CCO)CC1)c1ccccc1 (stereo unspecified)	2.82µM*	2.9%	-0.9%	-4.6%	5.2%
OCC1=C[C@@H](O)[C@@H]2C=CO[C@@H](OC3O[C@H](CO)[C@@H](O)[C@H](O)[C@H]3O)[C@H]12 (stereo partly specified)	14.7%	3.7%	/	/	/
COc1ccc(NC(=O)C2CCN(S(=O)(=O)c3ccc4[nH]c(=O)ccc4c3)CC2)c(OC)c1	/	/	3.2%	-4.1%	4.8%
